High-throughput results deposited in PubChem by National Center for Advancing Translational Sciences (NCATS).
Lassa entry inh – blocks Lassa virus binding to or entry into cells; Potency, µM (highest dose often 37.9 µM), hits mostly inhibitors; AID 540256; 1.2% of 300,000 active; Lassa virus pseudotype entry inhibition, cell reporter; calls by dose curve; tested in HEK293 cells; further: nearly all actives have a fitted effect of over 50% in size
HCMV inh – blocks human cytomegalovirus replication. HFF cells, HCMV-luciferase reporter, 72 h; stronger effect = lower value. activity change, negative = inhibition, % at 57.5 µM. 4.5% of 410,000 active; in the data active means activity change below about -60%; inconclusive means no clear call, values can overlap the other calls; inactive means above about -39%
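Screen run at 2 compound doses on HFFs infected with reporter HCMV, MOI 1 PFU/cell. Luciferase activity from cell lysates at 72 h post infection gave inhibition relative to buffer-only and Salinomycin wells.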
HCV inh – HCV inhibition; 3.4% of 340,000 active; Huh7.5.1 HCVcc-Cre infection, luciferase reporter, 44 h; Potency, µM (top dose mostly 41.8 µM), hits mostly inhibitors; AID 651820
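HCVcc-Cre virus at an moi near 0.5 was added right after compound to cells cultured 4 h from seeding (1,000 cells/well). Luciferase activity was determined 44 h later, 15 min after substrate addition at RT.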
Marburg entry inh – Marburg virus entry inhibition | 1.8% of 300,000 active | Potency, µM (titrated, usually from 37.8 µM), most hits filed as inhibitors | Marburg virus pseudotyped entry inhibition, cell reporter; calls by dose curve; tested in HEK293 cells
Pf growth 96h – P. falciparum growth inhibition at 96 hour, primary screen for plastid delayed-death inhibitors | Potency, µM (highest dose often 28.7 µM), hits mostly inhibitors | P. falciparum luciferase reporter growth, 96 h | AID 504834 | 6.9% of 320,000 active
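Erythrocytes infected with luciferase-expressing P. falciparum were dispensed at 2% hematocrit and 0.05% parasitemia (final), then incubated with compounds 96 hours at 37 C in 5% CO2. Luminescence after detection reagent addition reported growth.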
Pf growth 48h – P. falciparum growth inhibition at 48 hours (one generation); P. falciparum luciferase growth in erythrocytes, 48 h; Potency, µM (titrated, usually from 28.7 µM), most hits filed as inhibitors; 5.9% of 310,000 active; AID 504832
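Firefly luciferase activity from engineered P. falciparum reports growth; inhibitors lower the luminescent signal. Cultures contained 2% hematocrit erythrocytes at 0.1% final parasitemia.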
Of the large screens only hits and unclear results are named; the others gave an inactive call. In the library only some 14% were active in any assay of this set; here they are far more common. Unless noted, the call rests on the fitted dose curve; in most records, active means well fitted inhibition curve with a large enough effect; inconclusive means small, poorly fitted or top-dose-only effect, or another doubt; inactive means no such curve, though single readings can be large or run the other way.

Cc1ccc2c(c1)Oc1ccc(NC(=O)CCl)cc1C(=O)N2	Lassa entry inh inconclusive, HCMV inh -88, HCV inh inconclusive, Marburg entry inh inconclusive, Pf growth 96h inconclusive, Pf growth 48h inconclusive
OCCN1CCN(CCCc2c3c(cc4c2CCC4)CCC3)CC1	Lassa entry inh inconclusive, Pf growth 96h 12µM, Pf growth 48h 12µM
Cc1cc([N+](=O)[O-])nn1CC(=O)NCc1cccs1	HCMV inh inconclusive, Pf growth 96h 8.3µM
CCOC(=O)/C=c1\s/c(=C\c2c(OCC)ccc3ccccc23)c(=O)n1CC(=O)NCC1CCCO1 (stereo not drawn)	Lassa entry inh inconclusive, HCV inh 3.55µM, Marburg entry inh inconclusive, Pf growth 48h 11.7µM (no result: Pf growth 96h)
COc1ccc2cc3c(N)nn(C(=O)c4cccc([N+](=O)[O-])c4)c3nc2c1	Lassa entry inh inconclusive, HCMV inh -86, Marburg entry inh inconclusive
c1ccc2c(c1)NC1(CCCCCC1)n1c-2nc2ccccc21	none (no result: Pf growth 96h)
O=C(CCc1ccccc1)NCC1(c2ccccc2)CCCC1	Lassa entry inh inconclusive, Marburg entry inh 5.6µM, Pf growth 96h inconclusive, Pf growth 48h inconclusive
O=C(c1ccccc1)C(c1ccccc1)c1ccccc1	HCMV inh inconclusive, Pf growth 96h inconclusive, Pf growth 48h inconclusive (no result: Lassa entry inh, Marburg entry inh)
O=C(Nc1ccc(F)cc1)C1CCN(C(=O)c2ccc(F)cc2)CC1	Pf growth 96h inconclusive, Pf growth 48h inconclusive (no result: Lassa entry inh, Marburg entry inh)
Nn1c(SCc2cccc(Cl)c2)nnc1-c1ccncc1	none
CCOc1cc(/C=N/O)ccc1OCc1ccc(F)cc1	HCV inh 7.1µM, Marburg entry inh inconclusive, Pf growth 96h 3.7µM
CCc1cnc(Nc2nc(C(N)c3ccccc3Cl)cs2)nc1 (stereo not drawn)	none (no result: Lassa entry inh, HCV inh, Marburg entry inh, Pf growth 96h, Pf growth 48h)
COCCn1c(-c2cc(OC)c(OC)c(OC)c2)nc2oc3ccccc3c(=O)c2c1=O	Lassa entry inh 5.8µM, HCMV inh -65, HCV inh inconclusive, Marburg entry inh inconclusive (no result: Pf growth 96h)
COc1cc(/C=N/O)ccc1OCc1ccc(C(=O)O)cc1	Lassa entry inh inconclusive, Marburg entry inh 0.1µM
O=C(O)c1cc(/C=N\O)ccc1OCc1ccccc1	none (no result: Pf growth 96h)
CC1(C)S[C@@H]2[C@H](NC(=O)[C@H](NC(=O)N3CCN(S(C)(=O)=O)C3=O)c3ccccc3)C(=O)N2[C@H]1C(=O)O	none (no result: Lassa entry inh, HCMV inh, HCV inh, Marburg entry inh)
CCN1CCN(c2cc(N3CCCC3)c(F)cc2[N+](=O)[O-])CC1	Lassa entry inh inconclusive, HCMV inh inconclusive, HCV inh inconclusive, Marburg entry inh 21µM
Cc1cccc(COCC(Cc2ccccc2)N2CCN(C(=O)c3cccc(Cl)c3)CCC2=O)c1 (stereo not drawn)	Lassa entry inh 5.17µM, HCV inh inconclusive, Pf growth 96h 11.7µM, Pf growth 48h inconclusive
CC(C)CCNC(=O)c1cc(-c2cccnc2)nc2ccc(S(=O)(=O)N3CCC(C)CC3)cc12	none (no result: HCV inh, Marburg entry inh, Pf growth 96h, Pf growth 48h)
O=C(CSc1nccn1C1CCCC1)Nc1cccc(F)c1	none (no result: HCV inh, Marburg entry inh, Pf growth 96h, Pf growth 48h)
CC(C)(C)NC(=O)C(c1ccncc1)N(C(=O)Cn1nnc(-c2ccc(F)cc2)n1)c1ccccc1F (stereo not drawn)	Pf growth 48h inconclusive
C=C(C(=O)c1ccccc1)C(C(=C)C(=O)c1ccccc1)c1ccc(OC)cc1	HCMV inh -100, HCV inh 3.5µM, Pf growth 96h inconclusive, Pf growth 48h 2.1µM (no result: Lassa entry inh, Marburg entry inh)
CCOC(=O)N1CCN(c2ccc(F)cc2[N+](=O)[O-])CC1	HCMV inh inconclusive
Cc1cccc(N2CCN(C(=O)C3CCN(C(=O)c4cc5sccc5n4C)CC3)CC2C)c1 (stereo not drawn)	HCMV inh -84, Marburg entry inh inconclusive (no result: Lassa entry inh, HCV inh, Pf growth 96h, Pf growth 48h)
Cc1oc2c(Cl)c(Cl)c(O)c(CN(C)C)c2c1C(=O)c1ccc(Cl)cc1	HCMV inh -69, HCV inh inconclusive, Pf growth 48h inconclusive (no result: Lassa entry inh, Marburg entry inh)
O=C(c1cccc(Cl)c1)N1CCC(=O)N(C(COCc2ccccc2)Cc2ccccc2)CC1 (stereo not drawn)	Lassa entry inh 4.61µM, Marburg entry inh inconclusive, Pf growth 96h 10.4µM, Pf growth 48h inconclusive
COc1ccc(CNC(=O)c2cc3ccccn3n2)c(OC)c1	none (no result: HCV inh, Marburg entry inh, Pf growth 96h, Pf growth 48h)
